# Rows were chosen to be rich in hits. Some 5.5% of all compounds tested hit in one or more screens of this group.
# Giardia kill = Small Molecules that selectively kill Giardia lamblia: qHTS; Giardia lamblia trophozoite viability; activity change, % at 7.66 µM, hits read low; hit rate 0.15% among 340,000; AID 540267, 2011; in the data active = activity change below about -80%; inconclusive = between about -30% and that limit;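 note: parasites exposed to compound for two days anaerobically before the ATP read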
#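 ATP-content bioluminescence gauges trophozoite survival. Cells (100/well) receive compound and incubate anaerobically for 48 hrs at 37 deg C; detection reagent follows for 15-30 min at room temperature.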
# ELG1 repair inh = qHTS screen for small molecules that inhibit ELG1-dependent DNA repair in human embryonic kidney (HEK293T) cells expressing luciferase-tagged ELG1; HEK293T ELG1-luciferase reporter, luminescence, 16 h; DNA damage induced by 5-fluorouridine; Potency, µM (highest dose often 46.1 µM), for the others: top-dose activity change, negative = inhibition, most hits filed as inhibitors; hit rate 2.3% among 330,000; note: potency is the fitted concentration of half-maximal effect; nearly all actives have a fitted effect of over 55% in size
#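 Reporter activity after DNA damage by 5-fluorouridine is monitored. Compound-treated cells incubate 16 hr at 37 °C, then ONE-Glo is added for 30 min before luminescence reading.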
# FBPA coupling cs = qHTS Assay for Inhibitors of Fructose-1,6-bisphosphate Aldolase from Giardia Lamblia: Coupling assay counterscreen | coupling enzyme system counterscreen, AmpLite Red fluorescence | activity change, negative = inhibition, % at 58.2 µM, hits read low | hit rate 0.67% among 290,000 | AID 2472, 2010; in the data active = activity change below about -30%
#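 Final compound at 57.5 uM, incubated 10 min at RT with coupling enzyme reagent (glyceraldehyde-3-phosphate), then 20 min with substrate and AmpLite Red detection. Fluorescence read at 525/598 nm; tests interference with the coupling assay, not aldolase inhibition.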
# Sfp PPTase inh = qHTS Assay for Inhibitors of Bacillus subtilis Sfp phosphopantetheinyl transferase (PPTase) | 4'-phosphopantetheinyl transferase ffp (Bacillus subtilis), Q9F4F7 | Biochemical Sfp PPTase activity, qHTS | Potency, µM, for inactives: largest response in the series, negative = inhibition, usual class: inhibitors | hit rate 3.5% among 310,000 | AID 1490, 2009;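 note: the enzyme is Sfp with the accession as filed and its product quenches rhodamine fluorescence; potency is the fitted concentration of half-maximal effect; 0% = enzyme reaction without inhibitor and -100% = no enzyme wells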
#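 Compounds were incubated with enzyme (final 15 nM) for 15 min at room temperature before substrate addition started the reaction. Fluorescence at 525 nm excitation, 598 nm emission was recorded immediately and after 30 minutes.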
# The depositor's hits bear a star; ? = inconclusive; · = no result given. Unless noted, calls come from the whole dose curve; as a rule, active = well fitted curve in the direction sought with a large enough effect; inconclusive = small, poorly fitted or top-dose-only effect, or another doubt; inactive = no such curve, though single readings can be large; an effect the other way counts as inactive or inconclusive. Unless noted, % is set by controls: 0 for no effect and ±100 for the full control effect.
SMILES,Giardia kill,ELG1 repair inh,FBPA coupling cs,Sfp PPTase inh
Cc1ccc2oc3ccccc3c(=O)c2c1,10,·,·,·
O=C(C1CCN(S(=O)(=O)c2ccccc2)CC1)N1CCCCC1,8,4%,-2,2%
CN1CCN(C(=O)c2cnn3c(C(F)(F)F)cc(-c4cccs4)nc23)CC1,9,5.8µM*,-1,4%
Fc1cccc(-c2cc3nc(-c4ccccc4)cc(N4CCC5(CC4)OCCO5)n3n2)c1,-2,23µM*,-3,1%
O=C(CNS(=O)(=O)c1ccc(Br)cc1)N1CCN(c2ccc(F)cc2)CC1,-17,?,0,0%
COC(=O)c1ccc(C(NC(=O)OCc2ccccc2)/C(I)=C/[C@@H](C)C(=O)NCc2ccc(C)o2)cc1 (stereo not given in full),·,·,2,40µM*
COc1cccc(C2CC(c3ccc(C)cc3)=NN2C(=O)c2ccccc2F)c1OC (stereo not given),-14,?,1,-4%
Cn1c(=O)c(NCCc2ccccc2)c2c3c(cccc31)C(=O)c1ccccc1-2,12,21µM*,0,-3%
CCOC(=O)c1c(-c2ccc(C)o2)csc1NC(=S)NC(=O)c1ccc(F)cc1,-10,-12%,-8,8%
O=C(O)CCSSCCC(=O)O,10,14%,·,·
CN1Cc2c(N3CCOCC3)nc3sc(C(=O)c4ccc(Br)cc4)c(N)c3c2CC1(C)C,2,?,-5,45µM*
CC[C@]12c3[nH]c4cc(-c5ccco5)ccc4c3CCN1C(=O)[C@@H](CC(=O)NCCC1=CCCCC1)C[C@@H]2C(=O)N1CCN(C(=O)c2ccco2)CC1,4,?,·,·
CCN(C(=O)c1ccc(C(C)(C)C)cc1)c1nnc(Cn2nnc3ccccc32)s1,-13,4.1µM*,-2,8%
CC(C)c1ccc(CNc2ccc(N3CCOCC3)cc2)cc1,5,0%,-4,45µM*
COc1ccccc1N(C(=O)CCl)c1cn(C(C)=O)c2ccccc12,-26,12µM*,1,6%
CCCSC1=N/C(=C\c2ccc([N+](=O)[O-])o2)C(=O)S1,5,4%,-7,40µM*
COc1cccc([C@@H]2Oc3ccc(OC)cc3C[C@H]2O)c1,·,·,3,18%
N#Cc1c(-c2ccc(F)cc2)cc(-c2cccnc2)nc1N,5,-19%,3,27%
O=C(N[C@H]1C/C=C\C[C@@H](CC(=O)N(CCO)Cc2ccccc2)C(=O)N[C@H](Cc2c[nH]c3ccccc23)COC1=O)OCC1c2ccccc2-c2ccccc21,0,21µM*,·,·
CCOC(=O)N1CCN(C2=C(NS(=O)(=O)c3ccc(C)cc3)C(=O)c3ccccc3C2=O)CC1,-4,?,·,79µM*
O=[N+]([O-])c1ccc2c3n([n+]([O-])c2c1)CCN=C3c1ccc(Cl)cc1,?,-4%,·,·
CCOCCOC(=O)c1ccc(NC(=O)c2cc3ccccc3o2)cc1,-19,·,·,·
CCCN1CNc2c(c(=O)[nH]c(=S)n2CCc2ccccc2C)C1,16,·,·,·
CCN(CC)c1ccc(/C=N/Nc2nn[nH]n2)cc1,11,?,-2,40µM*
CC(C)(C)c1ccc(C(=O)NC(=S)Nc2sc3c(c2C#N)CCC3)cc1,16,12%,3,?
SMILES,Giardia kill,ELG1 repair inh,FBPA coupling cs,Sfp PPTase inh
CCOC(=O)CN1NC2(CCC(C)CC2)NC1=S (stereo not given),6,-5%,0,35µM*
COc1ccc(CNC(=O)C(C#N)c2nc3ccccc3nc2N2CCCC2)cc1 (stereo not given),-20,5.8µM*,6,0%
Cc1cc(C)c2nc(-c3cccc(Cl)c3)c(C)c(C(=O)N3CCOCC3)c2c1,-7,-21%,·,-11%
COc1cc(CN(C2CC2)S(=O)(=O)c2ccccc2Br)cc(OC)c1,-4,?,·,·
Cc1nc(C(=O)NNC(=O)c2ccc(Cl)cc2)cs1,-8,?,2,-3%
O=C(c1cc(S(=O)(=O)N2CCN(c3ccccc3)CC2)ccc1Cl)N1CCCCCCC1,3,-29%,·,·
O=C(C1CCN(c2nnc(N3CCCC3=O)s2)CC1)N1CCN(Cc2ccc3c(c2)OCO3)CC1,9,13µM*,2,11%
COc1ccc2nc(N3CCCCC3)c(C#N)cc2c1,-8,?,-33*,79µM*
O=C(COc1cccc2ccccc12)N1CCN(c2ccccc2)CC1,1,8.2µM*,3,?
COc1cc(/C=C/C(=O)Nc2ccc(OC)c(S(=O)(=O)N3CCOCC3)c2)ccc1OC(F)F,-27,10µM*,·,·
CCN(CC)c1ccc(NC(=S)Nc2ccc(F)cc2)cc1,-3,18%,-25,45µM*
Cc1ccc(OCCCCn2c(CCNC(=O)C3CCCCC3)nc3ccccc32)cc1,42,·,·,·
Cc1nc(NC(=O)c2ccccc2)sc1Cc1ccc2c(c1)OCO2,-1,-14%,-8,-10%
COc1ccc(CCC(=O)Nc2ccc(C)c(S(=O)(=O)N(C)C)c2)cc1OC,1,?,1,-4%
COc1ccc(C2(CNC(=O)/C=C\c3ccco3)CCCC2)cc1OC,-1,-4%,-6,18µM*
CC(C)CC(=O)N1CCN(Cc2cccc([N+](=O)[O-])c2)CC1,-25,10%,-9,4%
COCCn1c(=S)[nH]c2cc(C(=O)N3CCN(Cc4ccc5c(c4)OCO5)CC3)ccc2c1=O,36,5.2µM*,3,-7%
O=C(Nc1cccc(-c2csc(Nc3ccc(Cl)cc3)n2)c1)c1cccc(C(F)(F)F)c1,16,9.2µM*,-9,29%
CCC(C)NC(=O)c1ccccc1NC(=O)C1COc2ccccc2O1 (stereo not given),-3,?,5,9%
CC(C)NC(=O)/C(=C/c1ccco1)c1ccccc1,-1,-3%,1,-46%
O=C(Nc1nc(-c2ccccn2)cs1)Nc1ccc(F)cc1F,3,?,4,11µM*
CN(C)CCc1c[nH]c2ccc(CC3COC(=O)N3)cc12 (stereo not given),·,·,1,16%
O=C(NCCc1cn2ccccc2n1)c1cc(COc2ccc3ncccc3c2)on1,4,8.2µM*,0,2%
CCOC(=O)/C(=C\c1ccccc1)C(=O)c1cc(C(C)=O)c(Nc2ccccc2)s1,2,?,1,-7%
CNC(=S)N(Cc1cccs1)Cc1cc2cc(OC)c(OC)cc2[nH]c1=O,1,-19%,-1,6%
CCOc1cc(CNC2CCCC2)cc(Cl)c1OCc1ccc(F)cc1,12,4%,0,40µM*
O=[N+]([O-])c1c(Nc2ccccc2O)ccc2nonc12,-1,-22%,-22,-9%
Cc1ccc(-c2nnc(Nc3ccc(C(=O)N(C)C)cc3)c3ccccc23)cc1S(=O)(=O)NCC1CCCO1 (stereo not given),0,21µM*,1,8%
CN(C)C=Nc1ncc2c3ccccc3n(CCN(C)C)c2c1C#N,6,6.5µM*,0,5%
CCc1ccc(S(=O)(=O)/N=C2\C=CC(=O)c3ccccc32)cc1,·,?,-50*,-28%
